From PubChem BioAssay
TDP1 cell noCPT – qHTS for Inhibitors of human tyrosyl-DNA phosphodiesterase 1 (TDP1): qHTS in cells in absence of CPT. DT40 Tdp1-/- hTDP1 cells, no CPT, ATP luminescence, 48 h. Potency, µM (top dose mostly 46.2 µM), without a hit: at the top dose activity change, negative = growth inhibition, usual class: inhibitors. 420,000 tested, 15% active; further: nearly all actives have a fitted effect of over 55% in size
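Chicken DT40 Tdp1-/- cells complemented with human TDP1, screened without camptothecin (DMSO vehicle only), 400 cells/well. Compounds pin-transferred, cells incubated at 37 °C for at least 48 hr. Growth read as ATP-dependent luminescence (CellTiter-Glo, 30 min at RT).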
RORgamma inh – blocks mouse ROR gamma transcriptional activity; Potency, µM (highest dose often 53.6 µM), inactives show at the top dose activity change, negative = inhibition, usual class: inhibitors; 310,000 tested, 5.4% active; Drosophila S2 Gal4-RORgamma UAS-luciferase reporter, 20 h; further: nearly all actives have a fitted effect of over 60% in size
Target sequence (P51450 whole entry, looked up, the tested form may be a part): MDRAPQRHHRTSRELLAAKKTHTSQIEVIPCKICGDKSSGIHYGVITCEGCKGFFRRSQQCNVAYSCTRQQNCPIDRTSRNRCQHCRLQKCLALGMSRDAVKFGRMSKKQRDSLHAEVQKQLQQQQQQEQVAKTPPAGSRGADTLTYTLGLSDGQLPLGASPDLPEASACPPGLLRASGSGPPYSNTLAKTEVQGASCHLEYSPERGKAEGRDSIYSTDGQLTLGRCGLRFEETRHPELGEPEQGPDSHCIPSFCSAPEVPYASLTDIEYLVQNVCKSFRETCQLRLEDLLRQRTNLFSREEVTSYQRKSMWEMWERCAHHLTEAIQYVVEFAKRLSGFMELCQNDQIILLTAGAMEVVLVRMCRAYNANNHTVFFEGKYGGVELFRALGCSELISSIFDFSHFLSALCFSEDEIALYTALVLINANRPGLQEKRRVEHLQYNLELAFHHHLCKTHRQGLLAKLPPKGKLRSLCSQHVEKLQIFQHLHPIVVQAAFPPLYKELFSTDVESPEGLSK
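Drosophila S2 cells stably expressing Gal4-DBD/mouse RORγ fusion under metallothionein promoter plus UAS-luciferase; compound 1 h, then 700 uM CuSO4 induction for 20 h at ambient temperature; inhibition read as reduced luminescence.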
TDP1 cell CPT – growth inhibition of DT40 Tdp1-/-;hTDP1 cells with camptothecin (screen for TDP1 inhibitors) | 420,000 tested, 12% active | Potency, µM (doses to about 46.2 µM), without a hit: at the top dose activity change, negative = growth inhibition, hits mostly inhibitors | chicken DT40 Tdp1-/-;hTDP1 cells + 20 nM CPT, ATP luminescence, 48 h; further: nearly all actives have a fitted effect of over 55% in size
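Cell growth measured by CellTiter-Glo luminescence after a minimum 48 h, 37 C compound exposure with 20 nM CPT in Tdp1-knockout DT40 cells stably expressing hTDP1, seeded 400/well; qHTS titration format.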
VP16 counter – Gal4-VP16 reporter inhibition counter-screen; Drosophila S2 Gal4-VP16 UAS-luciferase, luminescence, 20 h; AID 2546; Potency, µM (highest dose often 53.6 µM), for the others: at the top dose activity, negative = inhibition, actives largely listed as inhibitors; 310,000 tested, 3.5% active;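 further: Gal4-VP16 expression switched on by copper sulfate through the metallothionein promoter; nearly all actives have a fitted effect of over 50% in size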
TDP1 inh – TDP1 (human) enzyme inhibition. Q9NUW8. recombinant TDP1, AlphaScreen DNA substrate cleavage. Potency, µM (titrated, usually from 130 µM), without a hit: top-dose activity change, negative = inhibition, actives largely listed as inhibitors. 350,000 tested, 0.28% active; further: nearly all actives have a fitted effect of over 40% in size
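Tdp1 1 nM final; 15 min RT w/ cpd; substrate 15 nM, 5 min; beads 10 ug/ml, 10 min; AlphaScreen read. Neg ctrl: no enzyme.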
Numbers without * were called inactive; ? = inconclusive; / = not tested or not shown; [ ] = remark or other dose. Most compounds without a hit are left out; they make up all but 19% or so of the library. The call rests on the fitted dose curve; in most records, active means well fitted curve in the direction sought with a large enough effect; inconclusive means small, poorly fitted or top-dose-only effect, or another doubt; inactive means no such curve, though single readings can be large; an effect the other way counts as inactive or inconclusive. On the % scale 0 is the no-effect control and ±100 the full control effect; potency means the concentration at half of the fitted maximal effect.

SMILES	TDP1 cell noCPT	RORgamma inh	TDP1 cell CPT	VP16 counter	TDP1 inh
Cc1ccccc1OCCCCCn1ccnc1	16µM*	11µM*	21µM*	-6%	5%
C=CCC(=O)NC1CC(C)(C)Cc2c1cnn2-c1ccc(C)cc1 (stereo not drawn)	-14%	33%	-3%	3%	/
CCOc1ccc(S(=O)(=O)Nc2cccc(-c3ccc(N4CCCC4)nn3)c2)cc1	?	/	7.3µM*	/	-1%
CCOC(=O)N1CCc2c(sc(NCc3sccc3C)c2C(=O)Nc2cc(OC)ccc2OC)C1	-23%	/	-4%	/	10%
Cn1nc(C(=O)O)c(=O)n(C)c1=O	6%	/	8%	/	/
Cc1ccc(NC(=S)c2nc3ccccc3[nH]2)c(C)c1	?	14µM*	?	?	8%
NC(=O)c1ccccc1NC(=O)c1ccc(-c2ccc(Br)cc2)o1	?	/	-24%	/	/
Nc1nonc1-n1nnc(C(=O)N/N=C/c2ccc(Br)cc2)c1-c1ccc2c(c1)OCO2	-1%	-3%	?	-12%	3%
Cc1cc(NC(=S)NC(=O)CC(C)C)ccc1Br	-21%	2.8µM*	-28%	?	2%
CN(C)CCCN(C(=O)c1ccc(S(=O)(=O)N2CCCC2)cc1)c1nc2ccc(Br)cc2s1	21µM*	?	23µM*	?	7%
CN(Cc1ccccc1)C(=O)c1ncn2c1C(=O)N(C)CC2	-26%	/	-30%	/	/
CN(C)CCCCOc1ccc(F)cc1	?	3%	1%	1%[10 µM]	-5%
S=C(NCc1ccc(Cl)cc1)Nc1ccc(Cl)cc1Cl	?	11µM*	-14%	11µM*	3%
CC(=O)Nc1ccc(OCC(O)Cn2cncn2)cc1 (stereo not drawn)	-8%	-2%	23%	-7%	/
Cc1ccc(NC(=S)c2nc3ccccc3[nH]2)cc1	10µM*	3.2µM*	13µM*	7.9µM*	13%
CC(C)(C)c1ccc(Cn2c(Cc3ccccc3)nc3ccccc32)cc1	6.5µM*	/	7.3µM*	/	/
O=C(c1cc(C2CC2)nn1-c1ccccc1)N1CCN(S(=O)(=O)c2ccccc2)CC1	16µM*	/	?	/	1%
Cc1c(C)n(Cc2ccccc2)c2ncnc(NCCCO)c12	5%	10%	13%	6%	/
CC(C)(C)N(NC(=O)Nc1ccc(Cl)c(Cl)c1)C(=O)c1ccccc1	18µM*	?	18µM*	-17%	2%
S=C(NCc1ccccn1)Nc1ccc(Cl)cc1Cl	-4%	8.9µM*	-5%	13µM*	3%
OC(COc1ccccc1)CN(Cc1ccccc1)CC(O)COc1ccccc1 (stereo not drawn)	21µM*	/	16µM*	/	-7%
CCc1ccc(C(=O)COC(=O)c2cc([N+](=O)[O-])ccc2N2CCOCC2)cc1	18µM*	/	?	/	-5%
NC(CCc1ccccc1)c1csc(NC(=O)Nc2cccc(Cl)c2)n1 (stereo not drawn)	23µM*	/	26µM*	/	/
COc1cccc(CNc2nn[nH]n2)c1OC	4%	31%	8%	2%[0.365 µM]	-3%
COC(=O)NNC(=S)Nc1ccc(Br)cc1	23%	14µM*	?	-15%	3%
CCC(=O)[C@@]1(C)[C@H](C)C[C@H]2[C@@H]3CCC4=CC(=O)C=C[C@]4(C)[C@H]3[C@@H](O)C[C@@]21C	16µM*	/	13µM*	/	/
O=C(O)c1cc(N2N=C(C(F)(F)F)/C(=C/C=C/c3ccco3)C2=O)ccc1Cl	18µM*	7%	?	?	-3%
Cc1ccc(N=Nc2c(N)[nH]n3c(=O)cc(-c4ccccc4)nc23)cc1	15µM*	-14%	?	?	11%
NC(=O)c1ccsc1NC(=O)COC(=O)/C=C/c1ccccc1[N+](=O)[O-]	16µM*	/	?	/	-7%
